Test results: PubChem BioAssay AID1159580 (chemical genetic matrix, 2015)
Where “and” joins values, the source holds several entries; their conditions need not be identical. Equal entries are not always repeated. The campaign covered roughly 5,500 compounds. About 2,000 (36%) were called active. Inconclusive results (about 18%) are left out. Rule as the data show it: active = normalized growth mostly below about 0.91 (no sharp cut-off); inconclusive = no clear call, values can overlap the other calls; inactive = mostly above about 0.92. This is one part of the list.

Assay: chemical genetic growth profiling, strain panel (AID 1159580);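 also: tested at 20 µM; growth read once vehicle control cultures reached saturation at 30 °C; 1 = growth at the plate median or of vehicle wells; lower values mean less growth of the strain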
Settings: S. cerevisiae deletion strains, growth OD

Measured: normalized growth

CC(=O)Nc1ccccc1
inactive: locus YAL021C, strain ccr4, active compounds read low 0.971 | locus YAL026C, strain drs2, active compounds read low 0.977 | locus YAL030W, strain snc1, active compounds read low 0.972 | locus YBL061C, strain skt5, active compounds read low 0.962 | locus YBR009C, strain hhf1, active compounds read low 0.977 | locus YBR021W, strain FUR4, active compounds read low 1.02 | locus YBR023C, strain chs3, active compounds read low 0.961 | locus YBR171W, strain sec66, active compounds read low 0.965 | locus YBR229C, strain ROT2, active compounds read low 0.957 | locus YBR231C, strain swc5, active compounds read low 0.963 | locus YBR279W, strain paf1, active compounds read low 0.981 | locus YCL011C, strain gbp2, active compounds read low 0.962 | locus YCL016C, strain dcc1, active compounds read low 0.966 | locus YCL029C, strain bik1, active compounds read low 0.983 | locus YCL061C, strain MRC1, active compounds read low 0.987 | locus YCL069W, strain vba3, active compounds read low 0.962 | locus YCR088W, strain abp1, active compounds read low 0.976 | locus YDL005C, strain med2, active compounds read low 0.98 | locus YDL035C, strain GPR1, active compounds read low 0.987 | locus YDL040C, strain nat1, active compounds read low 0.97 | locus YDL074C, strain BRE1, active compounds read low 0.963 | locus YDL101C, strain DUN1, active compounds read low 0.98 | locus YDL134C, strain PPH21, active compounds read low 1.02 | locus YDL185W, strain tfp1, active compounds read low 0.986 | locus YDL192W, strain arf1, active compounds read low 0.985 | locus YDR001C, strain nth1, active compounds read low 0.974 | locus YDR069C, strain doa4, active compounds read low 0.959 | locus YDR101C, strain arx1, active compounds read low 0.982 | locus YDR137W, strain rgp1, active compounds read low 1.01 | locus YDR150W, strain NUM1, active compounds read low 0.983 | locus YDR159W, strain sac3, active compounds read low 0.977 | locus YDR162C, strain NBP2, active compounds read low 0.995 | locus YDR195W, strain ref2 0.935 | locus YDR297W, strain sur2, active compounds read low 0.975 | locus YDR318W, strain mcm21, active compounds read low 0.999 | locus YDR334W, strain swr1, active compounds read low 0.956 | locus YDR335W, strain msn5, active compounds read low 0.982 | locus YDR388W, active compounds read low 0.986 | locus YDR392W, strain spt3, active compounds read low 0.993 | locus YDR502C, strain sam2, active compounds read low 0.989 | locus YEL003W, strain gim4, active compounds read low 0.973 | locus YEL037C, strain rad23, active compounds read low 0.972 | locus YEL061C, strain CIN8 (second series), active compounds read low 0.962 | locus YEL061C, strain CIN8, active compounds read low 0.975 | locus YER015W, strain faa2, active compounds read low 0.977 | locus YER016W, strain bim1, active compounds read low 0.973 | locus YER110C, active compounds read low 0.977 | locus YER111C, strain swi4, active compounds read low 0.972 | locus YER155C, strain BEM2 (second series), active compounds read low 0.981 | locus YER155C, strain BEM2, active compounds read low 0.999 | locus YER167W, strain BCK2, active compounds read low 0.999 | locus YFR010W, strain ubp6, active compounds read low 0.96 | locus YGL078C, strain dbp3, active compounds read low 0.99 | locus YGL086W, strain mad1, active compounds read low 0.981 | locus YGL167C, strain pmr1, active compounds read low 0.947 | locus YGL173C, strain kem1, active compounds read low 0.967 | locus YGL227W, strain vid30, active compounds read low 0.966 | locus YGL240W, strain doc1, active compounds read low 0.965 | locus YGL248W, strain PDE1, active compounds read low 0.976 | locus YGL253W, strain hxk2, active compounds read low 0.982 | locus YGR135W, strain pre9, active compounds read low 1 | locus YGR229C, strain SMI1, active compounds read low 0.973 | locus YGR252W, strain gcn5, active compounds read low 0.968 | locus YHR013C, strain ard1, active compounds read low 0.942 | locus YHR027C, strain rpn1, active compounds read low 0.973 | locus YHR030C, strain SLT2, active compounds read low 0.991 and 0.975 | locus YHR079C, strain IRE1 (second series), active compounds read low 0.99 | locus YHR079C, strain IRE1, active compounds read low 0.969 | locus YHR094C, strain hxt1, active compounds read low 0.988 | locus YHR129C, strain ARP1, active compounds read low 0.993 | locus YHR142W, strain chs7, active compounds read low 0.963 | locus YHR200W, strain rpn10, active compounds read low 0.986 | locus YIL066C, strain RNR3, active compounds read low 0.968 | locus YIL073C, strain SPO22, active compounds read low 1.03 | locus YIL125W, strain kgd1, active compounds read low 0.983 | locus YIR030C, strain dcg1, active compounds read low 0.988 | locus YJL092W, strain hpr5, active compounds read low 0.977 | locus YJL095W, strain BCK1 (second series), active compounds read low 0.966 | locus YJL095W, strain BCK1, active compounds read low 0.98 and 0.984 | locus YJL115W, strain asf1, active compounds read low 0.951 | locus YJL129C, strain trk1, active compounds read low 0.981 | locus YJL134W, strain LCB3, active compounds read low 0.992 | locus YJL154C, strain vps35, active compounds read low 0.975 | locus YJL164C, strain tpk1, active compounds read low 0.963 | locus YJL166W, strain qcr8, active compounds read low 0.976 | locus YJL168C, strain set2, active compounds read low 0.978 | locus YJL187C, strain SWE1 (second series), active compounds read low 0.965 | locus YJL187C, strain SWE1, active compounds read low 0.972 | locus YJR043C, strain POL32, active compounds read low 0.968
